Source: PubChem BioAssay (NCATS)
Records with an inconclusive call do not appear. Active and inactive are the calls of the source. Calls follow the shape of the dose curve; as a rule, active = well fitted cell-killing curve with a large enough effect; inconclusive = small, poorly fitted or top-dose-only effect, or effect the other way; inactive = no such curve, though single readings can be large or run the other way.

Assay: Viability qHTS for spleen associated tyrosine kinase inhibitor (SYKi) drug resistant MV4-11 cells (AID 1963824); also: nearly all actives have a fitted effect of over 35% in size
Conditions: SYKi-resistant MV4-11 viability, CellTiter-Glo, 72 h; series mostly up to 45 µM; viability, % of control: at the top concentration
Method in brief: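 SYK inhibitor-resistant MV4-11 AML cells, 500 per well, added to predispensed compounds and incubated 72 hr at 37 C, 5% CO2. Viability measured by CellTiter-Glo luminescence after 10 min at room temperature.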
Potency is read from the fitted curve at half-maximal effect.

| Structure (SMILES) | Potency | viability, % of control |
| --- | --- | --- |
| CC(C)(C(=O)NCC(F)(F)C(F)(F)F)C(=O)NC1C(=O)Nc2ccccc2-c2ccccc21 (configuration not stated) | 13 µM (active) |  |
| C=C[C@H](/C=C\c1ccc(O)cc1)c1ccc(O)cc1 | 18.4 µM (active) |  |
| OCC1OC(Oc2cc(O)cc(/C=C/c3ccc(OC4OC(CO)C(O)C(O)C4O)cc3O)c2)C(O)C(O)C1O (configuration not stated) |  | 78.3% [at 17.3 µM] (inactive) |
| CC1(C)CC[C@]2(C(=O)O[C@@H]3O[C@H](CO[C@@H]4O[C@H](CO)[C@@H](O)[C@H](O)[C@H]4O[C@@H]4O[C@H](CO)[C@H](O)[C@H](O)[C@H]4O)[C@@H](O)[C@H](O[C@@H]4O[C@H](CO)[C@@H](O)[C@H](O)[C@H]4O)[C@H]3O)CC[C@]3(C)C(=CCC4[C@@]5(C)CC[C@H](O[C@@H]6OC[C@@H](O)[C@H](O)[C@H]6O)[C@@](C)(C(=O)O)C5CC[C@]43C)[C@@H]2C1 (some centres not stated) |  | 74.7% [at 9.25 µM] (inactive) |
| COc1nc2ccc(Br)cc2cc1[C@@H](c1ccccc1)[C@@](O)(CCN(C)C)c1cccc2ccccc12 | 9.2 µM (active) |  |
| CN(C)c1nc2c(Br)c(Br)c(Br)c(Br)c2[nH]1 | 8.2 µM (active) |  |
| CC(O)/C=C/C1(O)C(C)C(O[C@@H]2O[C@H](CO)[C@@H](O)[C@H](O)[C@H]2O)C(O)CC1(C)C (some centres not stated) |  | 76.5% [at 17.3 µM] (inactive) |
| CC(=O)C1=C(O)C=C2Oc3c(C(C)=O)c(O)c(C)c(O)c3[C@]2(C)C1=O |  | 68.8% (inactive) |
| Clc1ccccc1CNCC1CCC(CNCc2ccccc2Cl)CC1 (configuration not stated) | 14.6 µM (active) |  |
| C=C1C(=O)O[C@@H]2[C@H]1CC(=O)[C@H](C)[C@@](O)(C(=O)/C=C/C)[C@H]2OC(=O)C(C)CC (some centres not stated) | 0.508 µM (active) |  |
| CCOC(=O)C1=Cc2ccc(C(F)(F)C(F)(F)F)cc2N=C(N)C1 | 20.6 µM (active) |  |
| COc1ccc([C@H]2OC[C@H]3O[C@@H](O[C@H]4[C@@H]2NC[C@@H]4O)[C@H](O)[C@H]3O)cc1 | 0.404 µM (active) |  |
| CC/C=C\[C@H](O)[C@H](O)C1=C(C)C(=O)[C@]2(O1)C(=O)N[C@@](OC)(C(=O)c1ccccc1)[C@@H]2O |  | 86.6% [at 17.3 µM] (inactive) |
| C=C1CC2OC(=O)C(=C)C2C(OC(=O)/C(C)=C\C)CC2(C)OC1=CC2=O (configuration not stated) | 0.453 µM (active) |  |
| O=C1OCc2cc3cccc(O[C@@H]4O[C@H](CO)[C@@H](O)[C@H](O)[C@H]4O)c3c(O)c21 |  | 104% (inactive) |
| CC/C=C/C(O)C(O)C1=C(C)C(=O)C2(O1)C(=O)NC(OC)(C(=O)c1ccccc1)C2O (configuration not stated) |  | 96.5% [at 17.3 µM] (inactive) |
| C=C1C(=O)OC2C1CCC(=C)C1CC(OC(C)=O)C(=C)C12 (configuration not stated) | 2.31 µM (active) |  |
